# Screening data: PubChem BioAssay, several laboratories
# M18AAP inhibitor – blocks P. falciparum M18 aspartyl aminopeptidase; AID 1822; inhibition, % at 7.35 µM; recombinant PfM18AAP, H-Glu-NHMec fluorogenic cleavage; hit rate 1.2% among 290,000;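 active means inhibition above the campaign mean inhibition over all tested compounds plus 3 SD, cut at about 28% in these data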
# pPAFAH inh – inhibitors of human plasma PAF acetylhydrolase (pPAFAH). recombinant pPAFAH, FP-rhodamine probe fluorescence polarization. inhibition, % at 3.39 µM. hit rate 1.5% among 330,000. AID 463082;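 active means inhibition above the mean inhibition across the screen plus 3 SD, cut at about 25% in these data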;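 further: inhibitors block binding of the rhodamine activity-based probe so polarization drops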
# PAFAH1B3 FP inh – PAFAH1B3 (human) inhibition | Q15102 | recombinant PAFAH1B3, FP-rhodamine probe, fluorescence polarization | inhibition, % at 3.39 µM | hit rate 0.28% among 340,000 | AID 492972;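 active means inhibition above the screen-wide average of all tested compounds plus 3 SD, cut at about 25% in these data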
# PAFAH1B2 FP inh – PAFAH1B2 (human) inhibition; P68402; hit rate 1.2% among 340,000; recombinant PAFAH1B2, FP-rhodamine activity probe, fluorescence polarization; inhibition, % at 3.39 µM;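 active means inhibition above the mean of all tested compounds plus 3 SD, cut at about 24% in these data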
# DSG3 Ab inh – blocks pemphigus antibody binding to human desmoglein-3 | DSG3-coupled beads, scFv-anti-DSG3-GFP binding, flow cytometry; stronger effect = lower value | P32926 | hit rate 0.48% among 310,000 | binding (percent of control), % at 10 µM;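 active means binding more than 3 SD below its plate's average and above zero; inconclusive means below that plate limit but binding exactly zero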
# PAFAH2 inh – inhibitors of human PAFAH2. recombinant PAFAH2, FP-rhodamine activity probe, fluorescence polarization. inhibition, % at 3.39 µM. hit rate 0.99% among 340,000. AID 492956. Q99487;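 active means inhibition above the mean over all tested compounds plus 3 SD, cut at about 30% in these data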;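 further: inhibitors block probe labeling of enzyme so polarization drops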
# A number is an active result; n = inactive; u = inconclusive; x = no result given. Shown are actives, neighbours in structure and some others; about 3.8% of the full set was active somewhere.
SMILES,M18AAP inhibitor,pPAFAH inh,PAFAH1B3 FP inh,PAFAH1B2 FP inh,DSG3 Ab inh,PAFAH2 inh
CC(=O)Nc1ccc(NC(=O)CCCc2ccccc2)cc1,n,n,n,n,n,n
Cc1ccc(NS(=O)(=O)c2ccc(CCC(=O)O)cc2)cc1,n,33.6,n,n,n,n
O=C(COC(=O)C1CC1)Nc1ccc(Oc2ccccc2)cc1,n,27,n,n,n,91
CCCCn1nnnc1NCc1ccc(N(CC)CC)cc1,31,n,n,n,n,n
O=C1C=C(N2CCOCC2)c2ccccc2C1=O,n,n,77,n,n,47
CCOC(=O)c1ccc(NC(=O)c2ccc(C)c(S(=O)(=O)N3CCOCC3)c2)cc1,n,n,n,n,n,n
CCc1ccc(S(=O)(=O)NC2CCCCNC2=O)cc1 (centres undefined),n,n,n,n,76,n
Oc1c(Br)cc(Br)cc1C=Nc1cccnc1,30,n,n,n,n,n
COc1ccc2c(c1)C(=O)C1(CC2)OC1c1cccnc1 (centres undefined),x,x,x,x,n,x
CCCc1nc(SCC(=O)c2ccc(F)cc2)c2ccccc2n1,n,n,n,n,n,n
CCCNC(=O)c1cccc(S(=O)(=O)N2CC3(C)CC2CC(C)(C)C3)c1 (centres undefined),x,n,n,26,n,n
C=C1CCC[C@]2(C)C[C@H]3OC(=O)C(CN4CCCCC4CO)[C@H]3CC12 (some centres undefined),n,n,n,36,n,44
CC1(C)CC2CC(C)(CN2S(=O)(=O)c2cccc(N)c2)C1 (centres undefined),n,n,n,24,n,n
N#Cc1cccc(OC(=O)C2CCN(C(=O)c3ccc(F)cc3)CC2)c1,x,x,x,x,n,x
CC(=O)OCc1nc2ccccc2s1,n,n,n,n,n,n
C=CC[n+]1c(-c2ccc(Cl)cc2Cl)csc1Nc1ccc(NC(C)=O)cc1,n,24.8,n,n,n,32.7
COc1ccc(CNC(=O)CSc2nc3ccc(OC)cc3[nH]2)cc1,n,n,n,n,n,n
CCc1cccc2c(/C=N/NC(=O)c3cccc(S(=O)(=O)Nc4ccccc4Cl)c3)c[nH]c12,n,27,31,26,x,n
O=C(OCc1nnc(-c2ccccc2)o1)c1cc([N+](=O)[O-])ccc1Cl,n,n,n,n,71,n
CC(C)(C)c1ccc(C2=CC(c3ccccc3)n3ncnc3N2)cc1 (centres undefined),x,26,n,58,n,n
Cc1ccc(Sc2ncccc2COC(=O)Nc2c(C)cccc2C)cc1,n,n,n,n,3.0,n
CCOc1ccc(C(=O)N2CCC3(CC2)NCCc2[nH]cnc23)cc1,n,n,n,n,n,n
Nc1ccn([C@@H]2O[C@H](CNCc3cc(Cl)ccc3OCc3ccc(Cl)cc3)[C@@H](O)[C@H]2O)c(=O)n1,x,x,x,x,n,x
CC1CCCC(NC(=O)c2ccc3c(c2)OCCO3)C1C (centres undefined),x,n,n,n,x,n
CC(C)(C)C(=O)OCc1nc(-c2ccc(C(F)(F)F)cc2)cs1,n,n,n,n,n,n
O=c1c2c3c(sc2[nH]c(=S)n1Cc1ccco1)CCC3,n,24.7,n,n,n,n
O=C(CCC1CCCN(Cc2cccc(Cl)c2)C1)NCc1ccccc1F (centres undefined),n,n,n,n,n,n
CC(C)n1c(=O)n(CC(=O)NCC2CCCO2)c(=O)c2c3c(sc21)COC(C)(C)C3 (centres undefined),n,n,n,n,n,n
Brc1ccc(CSc2nccn2-c2ccccc2)cc1,n,n,n,24,n,n
CCN(CC(=O)Nc1ccc(Br)cc1)CC(=O)Nc1cc(C)on1,x,x,n,n,66.1,n
